# PubChem BioAssay
# Where “and” joins values, the source holds several entries; their conditions need not be identical. Equal values may be shown once. Results filed as inconclusive are left out. For some assays here: Entries with a potency or affinity are not part of this list. Calls of active or inactive are those of the source.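 How the source made its calls, unless noted: active means compounds whose cell count with miR-34 switched on is under 0.7 times the count with it off; inactive means the rest.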
# Legend:
# [1] = target: ATP-dependent translocase ABCB1 (Homo sapiens) (UniProt P08183); test: P-glycoprotein substrate transport blockade – cell-based (AID 377; in the data active means fluorescence slope change above about 50%); conditions: MDR1-expressing cells, fluorescent substrate accumulation slope; stronger effect = higher value; concentration not given here
# Chain of ATP-dependent translocase ABCB1 (Homo sapiens) (P08183 whole entry, looked up): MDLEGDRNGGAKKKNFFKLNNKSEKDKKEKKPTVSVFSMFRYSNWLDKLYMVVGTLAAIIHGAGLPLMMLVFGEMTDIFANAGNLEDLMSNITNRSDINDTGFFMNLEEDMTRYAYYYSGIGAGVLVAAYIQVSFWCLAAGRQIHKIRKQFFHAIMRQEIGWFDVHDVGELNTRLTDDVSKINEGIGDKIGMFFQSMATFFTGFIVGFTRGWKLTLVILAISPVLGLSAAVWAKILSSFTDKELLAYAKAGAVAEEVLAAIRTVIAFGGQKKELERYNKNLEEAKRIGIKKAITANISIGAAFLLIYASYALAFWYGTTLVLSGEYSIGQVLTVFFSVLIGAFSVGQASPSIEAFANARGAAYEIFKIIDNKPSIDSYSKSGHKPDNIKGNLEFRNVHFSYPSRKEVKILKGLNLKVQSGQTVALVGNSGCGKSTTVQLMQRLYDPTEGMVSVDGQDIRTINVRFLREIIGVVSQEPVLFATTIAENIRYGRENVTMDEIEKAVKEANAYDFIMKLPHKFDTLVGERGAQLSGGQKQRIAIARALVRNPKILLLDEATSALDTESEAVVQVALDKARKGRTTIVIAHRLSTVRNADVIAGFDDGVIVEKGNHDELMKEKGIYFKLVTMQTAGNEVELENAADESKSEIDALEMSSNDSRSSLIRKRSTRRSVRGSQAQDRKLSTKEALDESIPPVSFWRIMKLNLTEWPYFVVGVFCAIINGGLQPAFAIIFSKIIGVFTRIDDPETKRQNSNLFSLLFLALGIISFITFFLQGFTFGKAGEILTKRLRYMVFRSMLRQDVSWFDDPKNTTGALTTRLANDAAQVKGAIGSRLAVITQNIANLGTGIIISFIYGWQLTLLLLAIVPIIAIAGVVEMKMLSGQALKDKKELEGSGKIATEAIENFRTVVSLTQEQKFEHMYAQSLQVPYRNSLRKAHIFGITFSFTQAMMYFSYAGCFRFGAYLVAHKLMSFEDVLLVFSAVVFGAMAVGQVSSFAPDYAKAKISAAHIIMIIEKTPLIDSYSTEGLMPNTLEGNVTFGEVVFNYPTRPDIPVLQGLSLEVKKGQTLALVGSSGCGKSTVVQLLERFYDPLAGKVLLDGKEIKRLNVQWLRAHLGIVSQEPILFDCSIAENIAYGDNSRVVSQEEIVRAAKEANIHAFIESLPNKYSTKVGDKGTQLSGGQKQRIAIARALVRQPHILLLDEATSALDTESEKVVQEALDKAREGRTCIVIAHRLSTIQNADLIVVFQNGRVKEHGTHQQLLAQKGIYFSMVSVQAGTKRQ
# [2] = blockers of polyQ-driven CASP3 activation – cell-based (AID 1583); conditions: polyglutamine-induced caspase-3 activation, cell assay; stronger effect = higher value;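 tested at 10 µM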
# [3] = yeast 75Q aggregation reduction – 75Q-TubU reporter (AID 1593); conditions: Yeast 75Q polyglutamine aggregation reporter
# [4] = restoration of touch response, mutant HTT neurons – whole organism, C. elegans mechanosensory neurons, N-terminal huntingtin (AID 1599); conditions: C. elegans polyQ-huntingtin mechanosensory neurons, stronger effect = higher value
# [5] = blockers of cytochrome c efflux from mitochondria – biochemical, purified mitochondria (AID 1603); conditions: stronger effect = lower value;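 further: mouse liver mitochondria challenged with calcium chloride; signal normalized to the plate average as 100%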
# [6] = polyglutamine aggregate formation blockers (AID 1604); conditions: polyglutamine-induced protein aggregation inhibition assay; stronger effect = higher value; tested at 2.5 µM
# [7] = glutamate transport activators, MN-1 cells, MN-1 cell line (AID 1612); conditions: MN-1 motor neuron cells, stronger effect = higher value;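 further: tested at 1 µM final; 0% = mean of DMSO vehicle wells on each plate; positive means more glutamate uptake than control and negative means less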
# [8] = GFP-Q80 aggregate reduction, neuronal-like cells, cell-based, NGF-treated PC12, GFPQ80 (AID 1614); conditions: PC12 NGF-treated GFP-polyQ80 inclusion reduction;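 further: lower means fewer inclusions and 0 means no inclusions at all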
# [9] = 75Q-TubH aggregate inhibition, S. cerevisiae, yeast (AID 1616); conditions: S. cerevisiae 75Q-TubH polyglutamine aggregation suppression; stronger effect = higher value
# [10] = compounds altering viability of human ES cells (AID 493140; call rule not given here;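 further: cells exposed to compounds for four days before counting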); conditions: human embryonic stem cell survival screen; stronger effect = higher value
# [11] = Wnt pathway potentiators raising nuclear beta-catenin – imaging, WNT3A-conditioned medium, mouse C2C12, NPC library, primary screen (AID 1117326; in the data active means nuclear beta-catenin stimulation mostly above about 4.2%, no sharp cut-off; inactive means mostly below about 10%); conditions: stronger effect = higher value
# [12] = stimulators of insulin release from INS-1E, primary screen, cell-based, 5 mM glucose, NPC library (AID 1117329;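 active means compound raises insulin release from rat beta cells at 5 mM glucose, no numeric limit stated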); conditions: rat INS-1E insulin secretion, at 10 µM, stronger effect = higher value
# [13] = growth inhibition of GSK3B-pretreated HCT116 cells – cell-based, CellTiter-Glo, 0.2 to 20 µM (AID 1117336;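 active means compounds lowering colon cancer cell viability after pretreatment blocking the GSK3B kinase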); conditions: HCT116 viability after GSK3B inhibitor, at 20 µM, stronger effect = higher value
# [14] = inhibition of endothelial tube formation, primary screen, imaging, VEGF stimulated, CD31 staining, tube area, NPC library (AID 1117340;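 active means compound that reduces growth-factor-driven endothelial tube area in a mixed cell culture, no cutoff stated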); conditions: VEGF-stimulated ADSC/ECFC co-culture, at 10 µM, stronger effect = higher value
# [15] = GLP1 release stimulators, primary, NCI-H716, NPC library (AID 1117341;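 active means compound raises GLP1 secretion from the human gut endocrine cells, with no numeric limit stated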); conditions: NCI-H716 cells, at 10 µM, stronger effect = higher value
# [16] = HCT116 colon cancer cell growth inhibition, primary screen, CellTiter-Glo luminescence, NPC library (AID 1117342;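 active means compounds that lower survival of HCT116 colon cancer cells in the luminescence readout, no numeric limit stated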); conditions: at 20 µM (top of the series)
# [17] = reduced SW480 viability measured with CellTiter-Glo, NPC library, primary (AID 1117343;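 active means compounds that lower viability of the colon cancer cells in the luminescence readout, with no numeric limit stated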); conditions: CellTiter-Glo luminescence; at 20 µM (top of the series)
# [18] = NPC library primary testing for decreased DLD-1 cell viability via CellTiter-Glo (AID 1117346;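 active means compounds that lower survival of DLD-1 colon cancer cells in the luminescence readout, no cutoff given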); conditions: DLD-1 viability, CellTiter-Glo luminescence; at 20 µM (top of the series)
# [19] = target: 6-phosphogluconate dehydrogenase, decarboxylating (Homo sapiens) (UniProt P52209); test: inhibition of human phosphogluconate dehydrogenase – biochemical, recombinant enzyme, NADPH absorbance, primary screen (AID 1159550;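 active means at least 20% inhibition of 6-phosphogluconate dehydrogenase activity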); conditions: recombinant 6PGD, NADPH absorbance 341 nm; at 10 µM; stronger effect = higher value
# Chain of 6-phosphogluconate dehydrogenase, decarboxylating (Homo sapiens) (P52209 whole entry, looked up): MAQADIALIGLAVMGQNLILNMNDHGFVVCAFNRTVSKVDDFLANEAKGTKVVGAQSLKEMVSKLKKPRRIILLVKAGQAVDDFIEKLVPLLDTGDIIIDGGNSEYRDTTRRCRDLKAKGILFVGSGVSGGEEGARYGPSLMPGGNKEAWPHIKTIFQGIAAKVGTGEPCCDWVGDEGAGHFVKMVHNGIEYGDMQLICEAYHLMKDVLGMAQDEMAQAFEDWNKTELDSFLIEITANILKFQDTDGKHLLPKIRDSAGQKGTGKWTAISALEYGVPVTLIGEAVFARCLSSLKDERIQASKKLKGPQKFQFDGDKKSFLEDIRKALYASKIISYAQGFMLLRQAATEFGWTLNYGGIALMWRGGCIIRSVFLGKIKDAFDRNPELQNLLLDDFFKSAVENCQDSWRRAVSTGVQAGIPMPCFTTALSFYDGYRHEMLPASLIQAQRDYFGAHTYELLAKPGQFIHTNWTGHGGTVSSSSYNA
# [20] = modulation of C. elegans fzo-1 (AID 1259413; call rule not given here;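 further: fzo-1 mutant C. elegans worms in liquid wells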); conditions: C. elegans fzo-1 modulator screen, mean read-out; stronger effect = higher value
# [21] = EMT-state selective cytotoxicity in co-culture – imaging, PC-3E GFP, TEM4-18 mCherry, primary screen (AID 1345086;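 active means compounds killing one labelled cell type while sparing the other, by normalised counts and ratio limits, not self-fluorescent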;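 further: cells exposed to compound for 72 h before imaging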;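 on red/green cell ratio (normalised): normalised mesenchymal count divided by normalised epithelial count so high means epithelial killing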); conditions: PC-3E GFP / TEM4-18 mCherry co-culture, imaging cell counts, at 1 µM
# [22] = viability loss in pontine glioma line – cell-based, SU-DIPG-XIII, MIPE4.0, CellTiter-Glo, qHTS, dose response (AID 1347061; cut-off not given, nearly all actives have AC50 up to about 37 µM;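 further: cells exposed to compound for 48 hours before readout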); conditions: CellTiter-Glo ATP luminescence
# [23] = viability loss in pontine glioma line – cell-based, JHH-DIPG-1, MIPE4.0, CellTiter-Glo, qHTS, dose response (AID 1347062; cut-off not given, nearly all actives have AC50 up to about 27 µM); conditions: JHH-DIPG-1 viability, CellTiter-Glo ATP luminescence
# [24] = viability loss in pontine glioma line – cell-based, SU-DIPG-XIII, MIPE5.0, CellTiter-Glo, qHTS, dose response (AID 1347064; cut-off not given, nearly all actives have AC50 up to about 23 µM); conditions: CellTiter-Glo ATP luminescence
# [25] = viability loss in pontine glioma line – cell-based, SU-DIPG-XXV, MIPE5.0, CellTiter-Glo, qHTS, dose response (AID 1347065; cut-off not given, nearly all actives have AC50 up to about 26 µM;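 further: cells exposed to compound for 48 hours before ATP readout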); conditions: CellTiter-Glo ATP luminescence
# [26] = growth inhibition of DIPG cells – cell-based, MIPE4.0 library, CellTiter-Glo luminescence, qHTS (AID 1347066; cut-off not given, nearly all actives have AC50 up to about 30 µM;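 further: cells exposed to compound for 48 hours before readout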); conditions: SU-DIPG-VI viability, CellTiter-Glo ATP luminescence
# [27] = growth inhibition of DIPG cells – cell-based, MIPE5.0 library, qHTS (AID 1347068; cut-off not given, nearly all actives have IC50 up to about 30 µM); conditions: SU-DIPG-XXV viability
# [28] = viability loss with induced miR-34 in A549 – imaging, A549 dox-inducible miR-34, nuclei and caspase counts, primary screen (AID 1347080); conditions: A549 miR-34 inducible, Hoechst nuclei count, 48 h
# [29] = MELAS cybrid and Rieske KO viability enhancers – cell-based, MELAS cybrids, Rieske KO mouse fibroblasts, CellTiter-Glo, primary screen (AID 1508586;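 active means mean z-score across replicates of 1.96 or higher in either the MELAS or the Rieske mutant cell line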;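 further: z relative to plate mean and SD of compound and empty wells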); conditions: low glucose
# [30] = target: NAD(+) hydrolase SARM1 (Homo sapiens) (UniProt Q6SZW1); test: blocking NAD cleavage by SARM1 SAM-TIR – cell lysate, NAD-Glo luminescence (AID 1508614;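 active means compound whose remaining NAD level is above about 45 nM, limit read from the data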); conditions: SAM-TIR HEK293T lysate NADase, at 1 µM, stronger effect = higher value
# Chain of NAD(+) hydrolase SARM1 (Homo sapiens) (Q6SZW1 whole entry, looked up, the tested form may be a part): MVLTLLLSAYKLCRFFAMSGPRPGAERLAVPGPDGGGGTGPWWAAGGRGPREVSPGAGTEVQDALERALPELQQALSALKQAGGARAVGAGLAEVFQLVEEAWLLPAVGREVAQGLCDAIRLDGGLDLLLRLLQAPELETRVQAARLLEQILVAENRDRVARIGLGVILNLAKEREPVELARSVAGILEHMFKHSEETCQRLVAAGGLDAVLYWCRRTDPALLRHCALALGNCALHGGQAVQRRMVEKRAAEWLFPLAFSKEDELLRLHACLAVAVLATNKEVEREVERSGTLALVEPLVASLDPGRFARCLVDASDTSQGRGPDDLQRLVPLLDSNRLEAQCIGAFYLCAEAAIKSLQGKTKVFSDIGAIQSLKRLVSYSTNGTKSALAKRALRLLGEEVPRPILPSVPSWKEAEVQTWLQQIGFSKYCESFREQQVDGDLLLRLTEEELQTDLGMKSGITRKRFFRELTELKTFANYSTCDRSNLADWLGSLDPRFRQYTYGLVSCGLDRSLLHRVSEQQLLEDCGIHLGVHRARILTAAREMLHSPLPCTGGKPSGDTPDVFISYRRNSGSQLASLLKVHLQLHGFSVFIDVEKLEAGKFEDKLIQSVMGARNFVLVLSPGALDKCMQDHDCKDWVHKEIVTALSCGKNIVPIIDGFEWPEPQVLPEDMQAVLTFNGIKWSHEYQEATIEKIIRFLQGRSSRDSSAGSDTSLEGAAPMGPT
# [31] = target: Mitogen-activated protein kinase 7 (Homo sapiens) (UniProt Q13164); test: Gal4-ERK5 driven luciferase induction – cell-based, HTS, primary screen (AID 1508626;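 active means luciferase signal above three times the same-plate solvent-only control wells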;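 further: luciferase driven by Gal4-ERK5 fusion binding five Gal4 sites before minimal TATA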); conditions: HeLa Gal4-ERK5 transactivation, 18 h, at 5 µM, stronger effect = higher value
# Chain of Mitogen-activated protein kinase 7 (Homo sapiens) (Q13164 whole entry, looked up, the tested form may be a part): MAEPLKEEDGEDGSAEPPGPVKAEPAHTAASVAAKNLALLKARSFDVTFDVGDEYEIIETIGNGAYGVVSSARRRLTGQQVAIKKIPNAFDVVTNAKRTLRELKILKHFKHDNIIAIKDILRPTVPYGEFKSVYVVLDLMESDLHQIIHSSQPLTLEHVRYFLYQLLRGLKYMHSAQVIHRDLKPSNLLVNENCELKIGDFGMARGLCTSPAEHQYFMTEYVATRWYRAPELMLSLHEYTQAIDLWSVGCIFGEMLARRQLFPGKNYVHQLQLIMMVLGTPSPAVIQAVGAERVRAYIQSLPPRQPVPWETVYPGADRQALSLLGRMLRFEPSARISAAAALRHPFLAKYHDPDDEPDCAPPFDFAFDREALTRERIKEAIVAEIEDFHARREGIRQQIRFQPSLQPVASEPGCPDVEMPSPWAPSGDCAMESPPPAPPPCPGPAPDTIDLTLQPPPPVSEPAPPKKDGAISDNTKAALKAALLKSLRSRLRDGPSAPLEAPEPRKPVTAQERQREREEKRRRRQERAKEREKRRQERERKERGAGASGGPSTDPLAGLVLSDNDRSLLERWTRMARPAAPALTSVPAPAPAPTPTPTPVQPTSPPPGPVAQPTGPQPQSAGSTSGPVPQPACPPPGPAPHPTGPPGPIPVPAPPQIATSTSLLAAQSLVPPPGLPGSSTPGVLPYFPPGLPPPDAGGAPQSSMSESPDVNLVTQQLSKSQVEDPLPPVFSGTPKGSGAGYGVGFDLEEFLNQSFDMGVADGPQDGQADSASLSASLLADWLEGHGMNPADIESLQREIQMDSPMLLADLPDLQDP
# [32] = galactose survival enhancers in mitochondrial complex I cybrids – cell-based, galactose medium, ATP luminescence, primary screen (AID 1645843;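 active means z-score of at least 1.8 in each of two replicates, scored against plate mean and spread of sample wells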;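 further: positive z means more ATP and so rescue of galactose-driven cybrid death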); conditions: complex I mutant cybrid cells, 72 h, stronger effect = higher value
# [33] = growth inhibition, single agent or in combination, cell-based, chromothripsis tumors, cisplatin or BGB combos (AID 1671449; in the data active means inhibition above about 80%;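 further: cells exposed for 96 hours; 0% = vehicle DMSO and 100% = killing by high DMSO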); conditions: LFS_MB_P medulloblastoma cells
# [34] = growth inhibition, single agent and combos, cell-based, chromothripsis tumors, cisplatin or BGB combos (AID 1671450; in the data active means inhibition above about 80%;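 further: cells exposed to compound for four days; 0% = vehicle DMSO and 100% = cell killing by high DMSO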); conditions: HDN33 neuroblastoma cells, stronger effect = higher value
# [35] = growth inhibition, single agents and combos, ICB984, cell-based, cisplatin or BGB combos, synergistic combos for chromothripsis tumors (AID 1671451); conditions: ICB984 medulloblastoma cells, drug combinations, at 0.005 µM, stronger effect = higher value;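 further: cells exposed for 96 hours before readout; 0% = vehicle DMSO and 100% = killing by high DMSO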
smiles,measurement,setting,value
CCn1cc(C(=O)O)c(=O)c2cc(F)c(N3CCNCC3)cc21,fluorescence slope change,[1],98.4% (active)
same,inhibition,[2],-2.25%
same,score,[3],0.92
same,rescue above control,[4],3.5
same,cytochrome c release ratio,[5],0.95
same,inhibition of aggregation,[6],52.4%
same,glutamate uptake change,[7],-6.97%
same,inclusion score,[8],2
same,aggregation suppression score,[9],1.19
same,survival,[10],20.2 (inactive)
same,nuclear beta-catenin stimulation,[11]; at 10 µM,0.1% (inactive)
same,nuclear beta-catenin stimulation,"[11]; stimulation, at 2 µM",-1.2%
same,insulin secretion stimulation,[12],1.1% (inactive)
same,viability decrease,[13],13.9% (inactive)
same,tube area decrease,[14],-4.6% (inactive)
same,GLP1 secretion stimulation,[15],4.3% (inactive)
same,inhibition of viability,[16],4.5% (inactive)
same,viability decrease (inhibition),[17],-12% (inactive)
same,viability decrease (inhibition),[18],-0.1% (inactive)
same,inhibition,[19],-0.111% (inactive)
same,mean signal,[20],207 (inactive)
same,red/green cell ratio (normalised),"[21]; actives lie on both sides, counts scaled to control wells, 1 = unselective",1.22 (inactive) and 1.14 (inactive)
same,normalised cell number,[21]; measured here: epithelial PC-3E GFP cell survival,0.92 and 1.12
same,normalised cell number,[21]; measured here: mesenchymal TEM4-18 mCherry cell survival,1.13 and 1.28
same,outcome,[22],inactive
same,outcome,[23],inactive
same,outcome,[24],inactive
same,outcome,[25],inactive
same,outcome,[26],inactive
same,outcome,[27],inactive
same,fold change,"[28]; stronger effect = lower value, cell number ratio, induced over uninduced",0.843 (inactive) and 0.881 (inactive) and 0.867 (inactive)
same,fold change,[28]; measured here: relative caspase fold change +Dox/-Dox,1.43 and 1.17
same,cell count,"[28]; measured here: total cells with miR-34 induction, stronger effect = lower value",7840 and 11600 and 9850
same,cell count,[28]; measured here: total cells without miR-34 induction,9310 and 13200 and 11400
same,z-score,"[29]; MELAS cybrid survival, CellTiter-Glo 48 h, stronger effect = higher value",1.33 (inactive) and -0.232 (inactive)
same,z-score,"[29]; Rieske KO mouse fibroblast survival, CellTiter-Glo 72 h",-0.144 and -0.221
same,remaining NAD,[30],10 nM (inactive)
same,luciferase signal,[31],56 AU (inactive)
same,z-score,[32],0.67 (inactive)
same,inhibition,"[33]; at 0.5 µM, stronger effect = higher value",7.63% (inactive)
same,inhibition,"[33]; measured here: combination with BGB IC20, at 0.005 µM",-17.9%
same,inhibition,"[33]; measured here: combination with BGB IC40, at 0.005 µM",-10.9%
same,inhibition,"[33]; measured here: combination with BGB IC40, at 0.05 µM",-0.516%
same,inhibition,"[33]; measured here: combination with cisplatin, at 0.5 µM, stronger effect = higher value",9.32%
same,inhibition,"[33]; measured here: combination with cisplatin, at 5 µM, stronger effect = higher value",-19.2%
same,inhibition,"[34]; BGB combo, at 5 µM",-0.689%
same,inhibition,[34]; at 0.5 µM,12.2% (inactive)
same,inhibition,"[34]; cisplatin combo, at 5 µM",-11.9%
same,inhibition,"[34]; measured here: with BGB IC20 combination, at 0.5 µM",32.5%
same,inhibition,"[34]; measured here: with cisplatin IC20 combination, at 0.5 µM",3.81%
same,inhibition,"[34]; single agent, at 5 µM",-7.4%
same,inhibition,[35]; BGB IC20 combo,-26.7%
same,inhibition,[35]; BGB IC40 combo,-18.2%
